Laboratory results published in the supplement of paper PMC10849652.
Of roughly 7,900 targets only a part is listed; those with a hit were picked by preference. About 0.6% of all pairs of compound and target were hits.

What follows are targets tested with C1=CC2=C(C=CC(=C2)/C=C\3/C(=O)NC(=NCC4=CC=CS4)S3)N=C1 (assay: log2 fold change, soluble protein after heating vs DMSO (PISA); higher = thermal stabilisation; K562 cells, 10 uM, 30 min; active = over 0.2 and 3.5 SD of the protein, either way, in both replicates (recomputed)).
How it was run: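 K562 cells (2×10^6 cells/mL) were treated with 10 μM compound for 30 min, and aliquots were heated for 3 min over 48°C-58°C. Pooled aliquots were extracted in PBS with 0.5% NP-40 at 4°C, and the supernatant after 21,000xg for 90 min was measured by TMTpro 16plex LC-MS/MS with channel sums equalised. Reported thermal stability, relative to control samples and from duplicates, is a log2 fold change.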

UniProt P51692, sequence (P51692 whole entry, looked up): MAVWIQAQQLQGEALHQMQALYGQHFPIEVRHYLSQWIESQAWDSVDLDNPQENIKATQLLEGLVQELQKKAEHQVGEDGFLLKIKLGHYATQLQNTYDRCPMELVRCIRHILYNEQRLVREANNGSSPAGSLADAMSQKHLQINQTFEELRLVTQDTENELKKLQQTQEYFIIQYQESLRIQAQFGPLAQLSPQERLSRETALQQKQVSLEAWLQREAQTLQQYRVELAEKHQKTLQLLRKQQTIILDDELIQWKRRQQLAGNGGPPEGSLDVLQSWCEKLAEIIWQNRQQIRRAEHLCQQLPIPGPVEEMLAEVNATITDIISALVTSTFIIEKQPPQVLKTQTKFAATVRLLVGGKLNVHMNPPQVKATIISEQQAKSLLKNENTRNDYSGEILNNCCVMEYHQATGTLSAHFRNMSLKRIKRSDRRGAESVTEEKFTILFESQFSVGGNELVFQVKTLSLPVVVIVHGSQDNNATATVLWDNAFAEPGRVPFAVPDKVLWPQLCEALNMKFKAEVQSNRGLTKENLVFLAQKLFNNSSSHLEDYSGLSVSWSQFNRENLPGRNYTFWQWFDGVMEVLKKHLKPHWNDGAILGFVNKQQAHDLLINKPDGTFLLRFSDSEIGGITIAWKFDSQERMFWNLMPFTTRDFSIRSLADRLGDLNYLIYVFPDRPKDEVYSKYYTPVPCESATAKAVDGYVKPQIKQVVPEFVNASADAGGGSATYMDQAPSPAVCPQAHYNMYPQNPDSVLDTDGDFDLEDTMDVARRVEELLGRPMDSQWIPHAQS
UniProt Q9UBP0, sequence (Q9UBP0 whole entry, looked up): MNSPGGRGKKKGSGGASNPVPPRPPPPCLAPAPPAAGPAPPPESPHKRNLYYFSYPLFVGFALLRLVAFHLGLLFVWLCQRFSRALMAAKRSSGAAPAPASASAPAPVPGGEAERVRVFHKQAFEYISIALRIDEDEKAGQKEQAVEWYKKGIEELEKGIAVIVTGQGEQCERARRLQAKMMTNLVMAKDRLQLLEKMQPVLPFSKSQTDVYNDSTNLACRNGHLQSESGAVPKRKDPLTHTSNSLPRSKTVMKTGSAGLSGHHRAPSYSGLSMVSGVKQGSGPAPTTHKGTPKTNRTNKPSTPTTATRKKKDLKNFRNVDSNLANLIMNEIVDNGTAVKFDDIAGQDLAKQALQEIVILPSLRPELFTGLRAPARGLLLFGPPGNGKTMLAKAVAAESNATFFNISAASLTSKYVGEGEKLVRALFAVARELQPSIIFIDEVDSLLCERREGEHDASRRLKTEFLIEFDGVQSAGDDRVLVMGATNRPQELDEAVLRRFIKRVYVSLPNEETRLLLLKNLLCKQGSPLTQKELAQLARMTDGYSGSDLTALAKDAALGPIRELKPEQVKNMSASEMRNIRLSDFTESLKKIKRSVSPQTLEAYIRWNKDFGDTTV
UniProt Q92544, sequence (Q92544 whole entry, looked up): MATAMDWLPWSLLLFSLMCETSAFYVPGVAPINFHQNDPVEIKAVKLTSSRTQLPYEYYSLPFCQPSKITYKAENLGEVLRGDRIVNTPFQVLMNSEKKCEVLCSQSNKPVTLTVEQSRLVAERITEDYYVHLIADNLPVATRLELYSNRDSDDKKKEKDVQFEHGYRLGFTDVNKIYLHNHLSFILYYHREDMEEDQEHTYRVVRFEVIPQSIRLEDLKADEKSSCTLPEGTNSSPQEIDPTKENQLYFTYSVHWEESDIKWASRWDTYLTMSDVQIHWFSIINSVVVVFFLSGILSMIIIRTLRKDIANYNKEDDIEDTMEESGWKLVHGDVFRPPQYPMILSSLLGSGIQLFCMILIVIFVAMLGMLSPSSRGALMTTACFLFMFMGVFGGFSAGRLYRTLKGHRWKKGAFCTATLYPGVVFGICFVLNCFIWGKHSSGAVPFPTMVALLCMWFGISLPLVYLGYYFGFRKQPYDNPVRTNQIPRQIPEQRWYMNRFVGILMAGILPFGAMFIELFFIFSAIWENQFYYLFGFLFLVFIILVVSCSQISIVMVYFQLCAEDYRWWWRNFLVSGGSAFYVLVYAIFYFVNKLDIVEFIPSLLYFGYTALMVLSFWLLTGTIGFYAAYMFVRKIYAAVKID
UniProt Q02447, sequence (Q02447 whole entry, looked up): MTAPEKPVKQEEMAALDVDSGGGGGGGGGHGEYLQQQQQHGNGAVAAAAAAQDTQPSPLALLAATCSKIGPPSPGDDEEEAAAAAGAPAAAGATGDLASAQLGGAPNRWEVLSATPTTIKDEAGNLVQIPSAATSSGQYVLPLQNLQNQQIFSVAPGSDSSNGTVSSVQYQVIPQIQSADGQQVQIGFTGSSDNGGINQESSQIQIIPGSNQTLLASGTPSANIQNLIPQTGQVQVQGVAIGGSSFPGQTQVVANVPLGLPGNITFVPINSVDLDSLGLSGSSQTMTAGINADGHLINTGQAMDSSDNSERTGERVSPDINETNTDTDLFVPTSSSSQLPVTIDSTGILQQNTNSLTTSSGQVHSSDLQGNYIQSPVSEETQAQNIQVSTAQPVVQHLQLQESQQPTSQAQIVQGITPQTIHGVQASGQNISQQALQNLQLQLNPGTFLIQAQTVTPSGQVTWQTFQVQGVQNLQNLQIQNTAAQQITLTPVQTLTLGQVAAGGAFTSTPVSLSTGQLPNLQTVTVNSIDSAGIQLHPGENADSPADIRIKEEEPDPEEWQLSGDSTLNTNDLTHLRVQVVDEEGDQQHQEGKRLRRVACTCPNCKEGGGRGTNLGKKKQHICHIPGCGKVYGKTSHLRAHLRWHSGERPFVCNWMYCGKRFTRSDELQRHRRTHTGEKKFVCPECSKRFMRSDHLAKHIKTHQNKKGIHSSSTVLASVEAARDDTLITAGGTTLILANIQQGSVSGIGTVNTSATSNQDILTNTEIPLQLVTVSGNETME
UniProt Q9BTW9, sequence (Q9BTW9 whole entry, looked up): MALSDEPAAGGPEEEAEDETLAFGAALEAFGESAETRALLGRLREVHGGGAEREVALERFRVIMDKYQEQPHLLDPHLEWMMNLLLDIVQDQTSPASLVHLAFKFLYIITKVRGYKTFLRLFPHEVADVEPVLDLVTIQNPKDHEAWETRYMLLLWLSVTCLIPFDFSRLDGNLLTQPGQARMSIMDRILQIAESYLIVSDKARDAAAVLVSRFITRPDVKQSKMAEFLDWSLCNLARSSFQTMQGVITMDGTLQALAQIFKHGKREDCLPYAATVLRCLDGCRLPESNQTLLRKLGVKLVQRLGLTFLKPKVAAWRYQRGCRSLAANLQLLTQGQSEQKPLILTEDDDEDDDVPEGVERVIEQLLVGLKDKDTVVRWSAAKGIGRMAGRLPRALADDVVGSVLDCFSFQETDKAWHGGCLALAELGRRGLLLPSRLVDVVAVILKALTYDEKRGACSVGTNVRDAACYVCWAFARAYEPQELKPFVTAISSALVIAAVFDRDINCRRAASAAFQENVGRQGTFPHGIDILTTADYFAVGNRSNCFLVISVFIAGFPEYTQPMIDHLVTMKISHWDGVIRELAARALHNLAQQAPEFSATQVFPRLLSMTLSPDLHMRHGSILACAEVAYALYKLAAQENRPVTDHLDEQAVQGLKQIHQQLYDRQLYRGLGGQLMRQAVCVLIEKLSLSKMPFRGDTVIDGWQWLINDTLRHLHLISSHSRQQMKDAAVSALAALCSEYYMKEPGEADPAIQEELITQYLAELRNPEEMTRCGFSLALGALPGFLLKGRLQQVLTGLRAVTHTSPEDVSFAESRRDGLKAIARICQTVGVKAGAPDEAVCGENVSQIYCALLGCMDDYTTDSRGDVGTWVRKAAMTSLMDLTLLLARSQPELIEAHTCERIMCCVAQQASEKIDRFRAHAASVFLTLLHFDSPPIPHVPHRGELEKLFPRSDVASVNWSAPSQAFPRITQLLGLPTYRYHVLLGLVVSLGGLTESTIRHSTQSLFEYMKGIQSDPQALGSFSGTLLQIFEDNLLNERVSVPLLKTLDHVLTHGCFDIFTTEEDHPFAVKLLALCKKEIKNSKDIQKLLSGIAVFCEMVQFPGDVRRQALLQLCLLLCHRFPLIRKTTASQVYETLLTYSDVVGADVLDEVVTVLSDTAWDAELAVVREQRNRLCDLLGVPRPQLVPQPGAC
UniProt O00193, sequence (O00193 whole entry, looked up): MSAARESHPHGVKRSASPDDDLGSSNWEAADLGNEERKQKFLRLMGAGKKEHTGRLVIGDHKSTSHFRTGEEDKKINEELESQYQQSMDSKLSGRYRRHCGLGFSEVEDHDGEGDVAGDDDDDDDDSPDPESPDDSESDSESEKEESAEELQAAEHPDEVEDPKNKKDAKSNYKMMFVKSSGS
UniProt Q6XR72, sequence (Q6XR72 whole entry, looked up): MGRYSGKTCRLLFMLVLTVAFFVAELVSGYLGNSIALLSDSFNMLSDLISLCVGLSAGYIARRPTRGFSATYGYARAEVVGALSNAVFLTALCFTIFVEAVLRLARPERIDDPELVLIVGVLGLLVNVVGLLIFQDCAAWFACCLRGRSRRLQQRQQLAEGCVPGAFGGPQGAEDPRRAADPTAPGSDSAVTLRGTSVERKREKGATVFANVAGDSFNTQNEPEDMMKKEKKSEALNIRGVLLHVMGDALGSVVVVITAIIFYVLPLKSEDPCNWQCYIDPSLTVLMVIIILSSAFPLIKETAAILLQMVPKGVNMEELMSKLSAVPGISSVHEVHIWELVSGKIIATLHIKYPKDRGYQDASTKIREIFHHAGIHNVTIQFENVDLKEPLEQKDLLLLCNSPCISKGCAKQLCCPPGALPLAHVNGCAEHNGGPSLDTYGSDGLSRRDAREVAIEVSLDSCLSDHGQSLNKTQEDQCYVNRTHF
UniProt Q96DW6, sequence (Q96DW6 whole entry, looked up): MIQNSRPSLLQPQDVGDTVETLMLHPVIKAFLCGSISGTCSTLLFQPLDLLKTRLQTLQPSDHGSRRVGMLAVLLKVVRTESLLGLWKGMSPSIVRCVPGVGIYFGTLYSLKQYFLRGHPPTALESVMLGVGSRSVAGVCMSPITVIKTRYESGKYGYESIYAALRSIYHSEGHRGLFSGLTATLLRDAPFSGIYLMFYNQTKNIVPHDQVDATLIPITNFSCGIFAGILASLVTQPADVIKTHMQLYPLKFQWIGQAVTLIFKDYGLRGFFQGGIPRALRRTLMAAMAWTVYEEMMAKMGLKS

log2 fold change, inactive:
TIMM13 (UniProt Q9Y5L4) 0.003
SLC25A38 (UniProt Q96DW6) 0.129
SMARCA5 (UniProt O60264) -0.012
TEX30 (UniProt Q5JUR7) 0.188
SMG1 (UniProt Q96Q15) -0.029
SNRPD3 (UniProt P62318) 0.012
SUPT5H (UniProt O00267) 0.017
SPAST (UniProt Q9UBP0) 0.06
TBCD (UniProt Q9BTW9) 0.069
SMAP (UniProt O00193) -0.063
SPR (UniProt P35270) 0.115
TAOK3 (UniProt Q9H2K8) 0.02
SP3 (UniProt Q02447) 0.003
STOM (UniProt P27105) 0.054
TJP1 (UniProt Q07157) 0.013
SLC30A10 (UniProt Q6XR72) 0.077
SPCS2 (UniProt Q15005) 0.011
TM9SF4 (UniProt Q92544) -0.054
STAT5B (UniProt P51692) 0.028
SRSF10 (UniProt O75494) -0.044
SNX12 isoform 1 (UniProt Q9UMY4) 0.065
TBC1D15 isoform 3 (UniProt Q8TC07) 0.059
SYMPK (UniProt Q92797) 0.189
